Assay results as given in PubChem BioAssay (NCATS).
Results filed as inconclusive are left out. Entries that show only a call come without a potency. A number with no mark means an inactive call. Activity calls are given as the source filed them. Calls come from the whole dose curve; as a rule, active = well fitted cell-killing curve with a large enough effect; inconclusive = small, poorly fitted or top-dose-only effect, or effect the other way; inactive = no such curve, though single readings can be large or run the other way.

Experiments:
[1] = Viability qHTS for spleen associated tyrosine kinase inhibitor (SYKi) naive MV4-11 cells (AID 1963823); settings: MV4-11 AML viability, CellTiter-Glo luminescence, 72 h; series mostly up to 45 µM; note: nearly all actives have a fitted effect of over 40% in size
Summary of the method: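 CellTiter-Glo luminescence, 10 min room-temperature incubation, gave viability. Cells: naive MV4-11 (500/well), treated 72 hr at 37 C, 5% CO2.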

[2] = Viability qHTS for spleen associated tyrosine kinase inhibitor (SYKi) drug resistant MV4-11 cells (AID 1963824); settings: SYKi-resistant MV4-11 viability, CellTiter-Glo, 72 h; series mostly up to 45 µM; note: nearly all actives have a fitted effect of over 35% in size
Summary of the method: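 SYK-inhibitor-resistant MV4-11 AML cells were seeded at 500 per well onto compound and cultured 72 hours (37 °C, 5% CO2). CellTiter-Glo was then added, and after 10 min at room temperature, luminescence gave viability.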
Potency is the fitted concentration of half-maximal effect.

Row | Compound | Potency [1] | Potency [2] | viability (% of control) [1] | viability, % of control [2]
1 | CC(=O)O[C@@H]1[C@H](OC(C)=O)C[C@@]2(C)C(CC[C@@H](C)[C@]23Cc2c(O)cc4c(c2O3)CN([C@@H](CCC(=O)O)C(=O)O)C4=O)C1(C)C (stereo partly drawn) | inactive | inactive | – | –
2 | COC(=O)C1=COC(OC2OC(CO)C(O)C(O)C2O)C2C(C)CC(=O)C12O (stereo not drawn) | inactive | inactive | – | –
3 | C=C1CC23CC1CCC2C12OC(=O)C(C)(CCC1O)C2C3C(=O)O (stereo not drawn) | inactive | inactive | – | –
4 | CC(=O)/C=C/[C@H]1[C@](C)(O)[C@@H](O)[C@H](O)C2C(C)(C)CCC[C@@]21C (stereo partly drawn) | inactive | inactive | – | –
5 | CC(=O)OC[C@]12[C@H](OC(C)=O)C(=O)[C@@H]3[C@@H](OC(C)=O)[C@@]14O[C@@]3(C)COC(=O)c1cccnc1[C@@H](C)[C@H](C)C(=O)O[C@@H]([C@H](O)[C@@H]2OC(C)=O)[C@]4(C)O | inactive | inactive | – | –
6 | O=C(OCC1OC(Oc2ccc(O)cc2COC(=O)C2(O)C(O)CCC(=O)C2OC(=O)C2C=CCC2)C(OC(=O)C2C=CCC2)C(O)C1O)C1C=CCC1 (stereo not drawn) | inactive | inactive | – | –
7 | CC(C)[C@H]1CC[C@@]2(O)COC(=O)[C@H]2[C@@H]1/C=C(\CO)C(=O)O | inactive | inactive | – | –
8 | CC(C)=CCC[C@](C)(O[C@@H]1O[C@H](CO[C@@H]2OC[C@H](O)[C@H](O)[C@H]2O)[C@@H](O)[C@H](O)[C@H]1O)[C@H]1CC[C@]2(C)[C@@H]1[C@H](O)C[C@@H]1[C@@]3(C)CC[C@H](O[C@@H]4O[C@H](CO)[C@@H](O)[C@H](O)[C@H]4O[C@@H]4O[C@H](CO)[C@@H](O)[C@H](O)[C@H]4O)C(C)(C)[C@@H]3CC[C@]12C | inactive | inactive | – | –
9 | C=C(C)C(=O)O[C@H]1C[C@@](C)(O)C2(O)CCC(C)(/C=C3/OC(=O)C(COC)=C31)O2 (stereo partly drawn) | 718 nM (active) | 453 nM (active) | – | –
10 | N=C(N)c1ccc2nc(-c3cc(CC(=O)NC(CC(=O)O)C(=O)O)cc(-c4cc(S(N)(=O)=O)ccc4O)c3O)[nH]c2c1 (stereo not drawn) | inactive | inactive | – | –
11 | COc1ccc(C(OC2OC(CO)C(O)C(O)C2O)C(C)O)cc1 (stereo not drawn) | inactive | inactive | – | –
12 | CC(C)CC1NC(=O)C(C(C)c2ccccc2)NC(=O)C(C(C)C)NC(=O)C(C)NC(=O)CCCNC(=O)C(Cc2c[nH]c3ccccc23)NC(=O)C(C)NC1=O (stereo not drawn) | inactive | inactive | – | –
13 | Cc1ccc(C2(C(=O)N3CCC(n4nc(-c5ccccc5)oc4=O)CC3)CC2)cc1 | inactive | inactive | – | –
14 | CCOc1cc(CC(=O)NC(CC(C)C)c2ccccc2N2CCCCC2)ccc1C(=O)O (stereo not drawn) | inactive | inactive | – | –
15 | CC(C)CC1NC(=O)C2CC3(O)c4ccccc4NC3N2C1=O (stereo not drawn) | inactive | inactive | – | –
16 | CC(C)c1cc2c(c(O)c1O)[C@@]13CCCC(C)(C)C1[C@@H](O)[C@@H]2OC3=O (stereo partly drawn) | 4530 nM (active) | 10100 nM (active) | – | –
17 | CC(=O)c1c(O)cc2c(c1C)C(=O)CC(O)C2 (stereo not drawn) | inactive | inactive | – | –
18 | C=C1CCC[C@]2(C)C[C@]3(O)OC(=O)C(C)=C3C[C@@H]12 | inactive | inactive | – | –
19 | CC(=O)O[C@@H]1[C@H](O[C@@H]2O[C@H](CO)[C@@H](O)[C@H](O)[C@H]2O)[C@@H](O[C@@H]2O[C@@H](C)[C@H](O)[C@@H](O[C@@H]3O[C@H](CO)[C@@H](O)[C@H](O)[C@H]3O)[C@H]2O)[C@H](OC(=O)[C@]23CCC(C)(C)C[C@H]2C2=CCC4[C@@]5(C)C[C@H](O)[C@H](O[C@@H]6O[C@H](C(=O)O)[C@@H](O)[C@H](O)[C@H]6O)[C@@](C)(C(=O)O)C5CC[C@@]4(C)[C@]2(C)CC3)O[C@@H]1C (stereo partly drawn) | – | – | 81.2% [at 9.25 µM] | 91.2% [at 9.25 µM]
20 | COc1cc(CCC2=NN=C(NC(=O)c3ccc(N4C[C@@H](C)N[C@@H](C)C4)cc3)C2)cc(OC)c1 | 461 nM (active) | 1460 nM (active) | – | –
21 | CC[N+]1(C/C2=C/CCCCCC2)CCC(NC(=O)C2c3cc(Cl)ccc3Oc3ccc(Cl)cc32)CC1 (stereo not drawn) | 6510 nM (active) | 3660 nM (active) | – | –
22 | Cc1cc(-c2cnc(N)c3c(-c4ccc5scnc5c4)csc23)n(C)n1 | 1300 nM (active) | 2590 nM (active) | – | –
23 | CC(C)C(C(=O)N1CCCC1C(=O)O)N(C)C(=O)C(O)Cc1ccccc1 (stereo not drawn) | inactive | inactive | – | –
24 | CC(=O)OC1(C)CC(O)C2(O)C=COC(OC3OC(CO)C(O)C(O)C3O)C12 (stereo not drawn) | inactive | inactive | – | –
